# Source: PubChem BioAssay (NCATS)
# Results filed as inconclusive are left out. The source made the active and inactive calls. Unless noted, calls come from the whole dose curve; as a rule, active = well fitted curve in the direction sought with a large enough effect; inconclusive = small, poorly fitted or top-dose-only effect, or another doubt; inactive = no such curve, though single readings can be large; an effect the other way counts as inactive or inconclusive.
# Experiments:
# [1] = Quantitative High-Throughput drug screen in 47 multiple myeloma cell lines against the NCATS MIPE library collection: UTMC2_PLB cell viability assay (AID 1919868); conditions: CellTiter-Glo ATP luminescence, 48 h; viability (% of DMSO control): at 45.8 µM (top of the series); note: nearly all actives have a fitted effect of over 55% in size; note: potency is the fitted concentration of half-maximal effect;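 for viability (% of DMSO control): 100% = DMSO-only wells and 0% = media-only wells without cells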
# How it was run: (§1)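 MIPE 4.0 approved/investigational drugs; 500 cells/well; 48 h 37 °C humidified 5% CO2; CTG luminescence readout; DMSO = 100%, media = 0% viability.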
# [2] = Quantitative High-Throughput drug screen in 47 multiple myeloma cell lines against the NCATS MIPE library collection: PE2_PLB cell viability assay (AID 1919869); note: nearly all actives have a fitted effect of over 35% in size; note: potency is the fitted concentration of half-maximal effect
# How it was run: as §1
# [3] = Quantitative High-Throughput drug screen in 47 multiple myeloma cell lines against the NCATS MIPE library collection: PCM6_Riken cell viability assay (AID 1919870); note: nearly all actives have a fitted effect of over 30% in size; note: potency is the fitted concentration of half-maximal effect
# How it was run: as §1
# [4] = Quantitative High-Throughput drug screen in 47 multiple myeloma cell lines against the NCATS MIPE library collection: RPMI8226_ATCC cell viability assay (AID 1919871); note: nearly all actives have a fitted effect of over 30% in size; note: potency is the fitted concentration of half-maximal effect
# How it was run: as §1
# [5] = Quantitative High-Throughput drug screen in 47 multiple myeloma cell lines against the NCATS MIPE library collection: OPM2_DSMZ cell viability assay (AID 1919872); note: nearly all actives have a fitted effect of over 30% in size; note: potency is the fitted concentration of half-maximal effect
# How it was run: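 Primary qHTS used for cherry-picking: cells at 500/well, library compounds for 48 h (37C, 5% CO2), luminescent ATP assay.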
# [6] = Quantitative High-Throughput drug screen in 47 multiple myeloma cell lines against the NCATS MIPE library collection: KMS11_JCRBsus cell viability assay (AID 1919873); note: nearly all actives have a fitted effect of over 50% in size; note: potency is the fitted concentration of half-maximal effect
# How it was run: as §1
# [7] = Quantitative High-Throughput drug screen in 47 multiple myeloma cell lines against the NCATS MIPE library collection: KMS28BM_JCRB cell viability assay (AID 1919874); note: nearly all actives have a fitted effect of over 35% in size; note: potency is the fitted concentration of half-maximal effect
# How it was run: as §1
# [8] = qHTS for identification of novel therapeutic agents for treatment of microphthalmiaassociated transcription factor (MiT) renal cell carcinoma (RCC) (AID 1963991); conditions: CellTiter-Glo, 48 h, stronger effect = lower value
# How it was run: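 Curves over 11 concentrations were fitted to CellTiter-Glo luminescence, scaled between empty wells (0%) and DMSO (100%) viability. Cells were UOK109, UOK124 and UOK145 TFE3-fusion RCC lines at 500/well, exposed 48 hours at 37 C.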
# [9] = qHTS drug screen for cell cycle checkpoint inhibitors in PARPi-resistant BRCA-mutant ovarian cancer cell lines. (AID 1963452; calls by dose curve); conditions: PEO1/OlaR viability, CellTiter-Glo luminescence, 96 h, stronger effect = lower value
# How it was run: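 PEO1, PEO4 and PEO1/OlaR ovarian cancer cells, 600 per well, exposed 96 h at 37C to a dilution series. Viability read by CellTiter-Glo luminescence, normalized to DMSO and empty wells; activity summarized as Z-AUC.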
# [10] = Quantitative High-Throughput drug screen in 47 multiple myeloma cell lines against the NCATS MIPE library collection: VP6_DJ cell viability assay (AID 1919867); note: potency is the fitted concentration of half-maximal effect; nearly all actives have a fitted effect of over 40% in size
# How it was run: as §1
# [11] = molecular target: Cytochrome P450 2C19 (Homo sapiens) (UniProt P33261); assay: qHTS for inhibitors of CYP2C19 against the NCATS DSHEA and TCM libraries (AID 1919974); conditions: CYP2C19 enzyme inhibition, luminescence qHTS;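 note: luminescence from luciferin released by CYP2C19 oxidation of a pro-luciferin substrate; potency is the fitted concentration of half-maximal effect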
# Sequence of Cytochrome P450 2C19 (Homo sapiens) (P33261 whole entry, looked up, canonical isoform): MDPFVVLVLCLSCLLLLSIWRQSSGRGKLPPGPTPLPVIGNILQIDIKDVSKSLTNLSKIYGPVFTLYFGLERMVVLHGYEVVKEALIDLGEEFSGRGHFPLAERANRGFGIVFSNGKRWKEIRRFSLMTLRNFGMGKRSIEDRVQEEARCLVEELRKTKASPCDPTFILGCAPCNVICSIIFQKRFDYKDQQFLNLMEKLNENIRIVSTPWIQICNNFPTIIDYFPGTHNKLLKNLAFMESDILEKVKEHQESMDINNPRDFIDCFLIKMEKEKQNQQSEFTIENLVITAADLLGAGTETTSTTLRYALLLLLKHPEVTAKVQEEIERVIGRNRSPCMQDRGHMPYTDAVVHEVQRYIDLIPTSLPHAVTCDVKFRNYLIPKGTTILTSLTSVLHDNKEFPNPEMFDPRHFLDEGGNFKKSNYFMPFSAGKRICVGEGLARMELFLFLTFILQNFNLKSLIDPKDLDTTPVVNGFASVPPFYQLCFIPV
# How it was run: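 Read-out is luminescence after P450-Glo detection (30 min, RT). Before that: 15 min compound–enzyme preincubation, then 30-45 min reaction with 1x NADPH regeneration solution, substrate concentration isoform-specific.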
# [12] = KB-3-1 P-gp reporter qHTS against the NCATS DSHEA and TCM libraries (AID 1919975); note: 0% is about no effect
# How it was run: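 Parental KB-3-1 cells, 500 cells/well, in DMEM with 10% FBS, exposed 72 h at 37 C to compounds in concentration-response. Viability read by CellTiter-Glo luminescence after 30 min at room temperature.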
# [13] = qHTS Counterscreen for compound interference against the NCATS DSHEA and TCM libraries (AID 1919978); conditions: firefly luciferase detection reagent interference, luminescence;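 note: compounds preincubated with 1 µM D-luciferin or buffer before detection reagent; % of control where 0% means no effect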
# How it was run: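 Firefly luciferase detection reagent was added after compounds (19.5 nM–39.8 uM final) had been incubated 15 min at room temperature with 1 uM D-luciferin or with 100 mM phosphate buffer alone. Luminescence was read after 30 min at room temperature.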
# [14] = Dual reporter qHTS for agonist of Pregnane X Receptor (hPXR) against the NCATS DSHEA and TCM libraries: Fluorescence readout (AID 1920058); note: 0% is about no effect
# How it was run: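 HepG2 hPXR-Luc, 2000 cells/well, 5 h attach; cpds ~24 h, 37 °C/5% CO2; CellTiter-Fluor 1 h; fluor. Ex/Em 405/540 nm = viability.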
# [15] = molecular target: Nuclear receptor subfamily 1 group I member 2 (Homo sapiens) (UniProt O75469); assay: Dual reporter qHTS for agonist of Pregnane X Receptor (hPXR) against the NCATS DSHEA and TCM libraries: Luminescence readout (AID 1920059); note: potency is the fitted concentration of half-maximal effect
# Sequence of Nuclear receptor subfamily 1 group I member 2 (Homo sapiens) (O75469 whole entry, looked up): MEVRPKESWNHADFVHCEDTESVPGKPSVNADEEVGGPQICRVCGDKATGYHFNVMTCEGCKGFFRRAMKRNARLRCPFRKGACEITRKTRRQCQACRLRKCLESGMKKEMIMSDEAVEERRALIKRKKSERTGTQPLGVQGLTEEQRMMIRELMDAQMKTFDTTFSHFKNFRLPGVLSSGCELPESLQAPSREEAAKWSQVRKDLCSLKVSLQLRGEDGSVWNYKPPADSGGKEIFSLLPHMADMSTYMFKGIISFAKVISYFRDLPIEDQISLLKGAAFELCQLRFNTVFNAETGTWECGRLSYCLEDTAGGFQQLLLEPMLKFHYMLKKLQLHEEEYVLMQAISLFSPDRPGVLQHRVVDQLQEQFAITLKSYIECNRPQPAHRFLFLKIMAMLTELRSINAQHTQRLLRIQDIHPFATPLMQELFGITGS
# How it was run: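 hPXR-LucHepG2 cells in phenol red-free DMEM with 5% charcoal-stripped FBS, 2000 cells/well, attached 5 h, then exposed 24 h at 37C to compounds; rifampicin as positive agonist control (2.8 nM–92 uM). Luciferase luminescence read.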
# [16] = molecular target: Nuclear receptor subfamily 1 group I member 2 (Homo sapiens) (UniProt O75469); assay: Dual reporter qHTS for antagonist of Pregnane X Receptor (hPXR) against the NCATS DSHEA and TCM libraries: Luminescence Readout (AID 1920060);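 note: HepG2 cells carrying hPXR luciferase reporter stimulated with rifampicin at 2 µM; 0% is about no effect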
# How it was run: (§2)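 In antagonist mode, 2 uM rifampicin was added to hPXR-Luc HepG2 cells alongside test substances, incubated 24 h at 37 C; luminescence gave reporter activity, and CellTiter-Fluor fluorescence (405/540 nm) gave viability.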
# [17] = Dual reporter qHTS for antagonist of Pregnane X Receptor (hPXR) against the NCATS DSHEA and TCM libraries: Fluorescence Readout (AID 1920061); note: 0% is about no effect
# How it was run: as §2
# [18] = TFE3-RCC UOK109 viability, measured here: UOK109 Z-AUC
# [19] = TFE3-RCC viability, measured here: UOK124 Z-AUC
# [20] = TFE3-RCC viability, measured here: UOK145 Z-AUC
# [21] = measured here: PEO1 parental Z-AUC
structure (smiles),measurement,setting,value
NC[C@@H]1O[C@@H](O[C@H]2[C@@H](O)[C@H](O[C@@H]3[C@@H](O)[C@@H](N)C[C@H](N)[C@H]3O[C@H]3O[C@H](CN)[C@@H](O)[C@@H](O)[C@H]3N)O[C@H]2CO)[C@H](N)[C@@H](O)[C@@H]1O,Potency,[1],inactive
same,Potency,[2],inactive
same,Potency,[3],inactive
same,Potency,[4],inactive
same,Potency,[5],inactive
same,Potency,[6],inactive
same,Potency,[7],inactive
same,z-score,[8]; [18],1.35
same,z-score,[8]; [19],0.643
same,z-score,[8]; [20],1.63
OC[C@H]1O[C@@H](Oc2cc(O)cc(C=Cc3ccc(O)cc3)c2)[C@H](O)[C@@H](O)[C@H]1O,Potency,[1],inactive
same,Potency,[2],inactive
same,Potency,[4],inactive
same,Potency,[5],inactive
same,Potency,[6],inactive
same,Potency,[7],inactive
same,z-score,[8]; [18],0.664
same,z-score,[8]; [19],0.547
same,z-score,[8]; [20],1.48
CC(=O)Nc1ccc([C@H](C)C(=O)Nc2ncc(C(C)C)s2)cc1,Potency,[1],3.72 µM (active)
same,Potency,[2],2.35 µM (active)
same,Potency,[3],1.48 µM (active)
same,Potency,[4],2.64 µM (active)
same,Potency,[5],8.33 µM (active)
same,Potency,[6],2.35 µM (active)
same,Z-AUC,[9],-0.905 (inactive)
same,Z-AUC,[9]; [21],-1.74
same,Z-AUC,[9]; measured here: PEO4 Z-AUC,-1.22
CC(C)(Cc1ccc2ccccc2c1)NC[C@@H](O)COc1cccc(Cl)c1C#N,Potency,[1],inactive
same,Potency,[2],inactive
same,Potency,[3],inactive
same,Potency,[5],inactive
same,Potency,[6],inactive
same,Potency,[7],inactive
CC(C)(C)c1cc(C(=O)O)c(NC(=O)Nc2ccc3[nH]ncc3c2)s1,Potency,[1],inactive
same,Potency,[2],16.6 µM (active)
same,Potency,[3],inactive
same,Potency,[4],inactive
same,Potency,[5],inactive
same,Potency,[6],inactive
same,Z-AUC,[9],-0.548 (inactive)
same,Z-AUC,[9]; [21],-0.418
same,Z-AUC,[9]; measured here: PEO4 Z-AUC,-0.766
same,z-score,[8]; [18],0.185
same,z-score,[8]; [19],-0.00808
same,z-score,[8]; [20],0.16
CCCCCCCCCCCC1=C(O)C(=O)C=C(O)C1=O,Potency,[10],2.64 µM (active)
same,Potency,[5],7.43 µM (active)
same,Z-AUC,[9],1.62 (inactive)
same,Z-AUC,[9]; [21],1.09
same,Z-AUC,[9]; measured here: PEO4 Z-AUC,1.19
O=c1cc(-c2ccc(O)cc2)oc2cc(O)cc(O)c12,Potency,[1],inactive
same,Potency,[2],20.9 µM (active)
same,Potency,[4],23.5 µM (active)
same,Potency,[6],20.9 µM (active)
same,Potency,[11],6.31 µM (active)
same,outcome,[12],inactive
same,max response,[13],-0.0344% (inactive)
same,outcome,[14],inactive
same,Potency,[15],31.6 µM (active)
same,outcome,[16],inactive
same,outcome,[17],inactive
same,Z-AUC,[9],0.475 (inactive)
same,Z-AUC,[9]; [21],0.649
same,Z-AUC,[9]; measured here: PEO4 Z-AUC,0.805
O=C(O)c1ccc(-c2cc3cccnc3c(-c3ccc4nonc4c3)n2)cc1,Potency,[10],20.9 µM (active)
same,Potency,[3],29.6 µM (active)
same,Potency,[6],26.4 µM (active)
same,Potency,[7],26.4 µM (active)
O=c1c(O)c(-c2ccc(O)cc2)oc2cc(O)cc(O)c12,Potency,[10],16.6 µM (active)
same,Potency,[3],18.7 µM (active)
same,Potency,[7],4.69 µM (active)
same,Z-AUC,[9],0.889 (inactive)
same,Z-AUC,[9]; [21],1.15
same,Z-AUC,[9]; measured here: PEO4 Z-AUC,1.73
Cc1ccc(C(=O)Nc2cccc(C(F)(F)F)c2)cc1Nc1nc(-c2cccnc2)nc2c1cnn2C,Potency,[1],11.8 µM (active)
same,Potency,[2],9.35 µM (active)
same,Potency,[3],20.9 µM (active)
same,Potency,[4],18.7 µM (active)
same,Potency,[5],16.6 µM (active)
same,Z-AUC,[9],0.462 (inactive)
same,Z-AUC,[9]; [21],0.182
same,Z-AUC,[9]; measured here: PEO4 Z-AUC,0.562
O=C(Nc1cc(Cl)cc2c1[nH]c1cnccc12)c1cccnc1,Potency,[10],7.43 µM (active)
same,Potency,[5],inactive
same,Potency,[6],inactive
same,Z-AUC,[9],0.696 (inactive)
same,Z-AUC,[9]; [21],0.253
same,Z-AUC,[9]; measured here: PEO4 Z-AUC,0.368
COc1cc2c(cc1OC)CN(CCc1ccc(NC(=O)c3cc(OC)c(OC)cc3NC(=O)c3cnc4ccccc4c3)cc1)CC2,Potency,[2],26.4 µM (active)
same,Potency,[3],18.7 µM (active)
same,Potency,[4],0.418 µM (active)
same,Potency,[5],inactive
same,Z-AUC,[9],0.969 (inactive)
same,Z-AUC,[9]; [21],1.41
same,Z-AUC,[9]; measured here: PEO4 Z-AUC,1.02
